# Data from ChEMBL document CHEMBL2218924, “A broad activity screen in support of a chemogenomic map for kinase signalling research and drug discovery” (Biochem J, 2013).
# Experiments:
# [1] = target: Vascular endothelial growth factor receptor 3 (Homo sapiens) (UniProt P35916); details: at 10 µM
# [2] = target: Macrophage colony-stimulating factor 1 receptor (Homo sapiens) (UniProt P07333); details: at 1 µM
# [3] = target: Macrophage colony-stimulating factor 1 receptor (Homo sapiens) (UniProt P07333); details: at 10 µM
# [4] = target: Tyrosine-protein kinase Fyn (Homo sapiens) (UniProt P06241); details: at 1 µM
# [5] = target: Tyrosine-protein kinase Fyn (Homo sapiens) (UniProt P06241); details: at 10 µM
# [6] = target: T1, Mitogen-activated protein kinase kinase kinase kinase 2 (Homo sapiens) (UniProt Q12851); details: at 1 µM
# T1 sequence (whole entry): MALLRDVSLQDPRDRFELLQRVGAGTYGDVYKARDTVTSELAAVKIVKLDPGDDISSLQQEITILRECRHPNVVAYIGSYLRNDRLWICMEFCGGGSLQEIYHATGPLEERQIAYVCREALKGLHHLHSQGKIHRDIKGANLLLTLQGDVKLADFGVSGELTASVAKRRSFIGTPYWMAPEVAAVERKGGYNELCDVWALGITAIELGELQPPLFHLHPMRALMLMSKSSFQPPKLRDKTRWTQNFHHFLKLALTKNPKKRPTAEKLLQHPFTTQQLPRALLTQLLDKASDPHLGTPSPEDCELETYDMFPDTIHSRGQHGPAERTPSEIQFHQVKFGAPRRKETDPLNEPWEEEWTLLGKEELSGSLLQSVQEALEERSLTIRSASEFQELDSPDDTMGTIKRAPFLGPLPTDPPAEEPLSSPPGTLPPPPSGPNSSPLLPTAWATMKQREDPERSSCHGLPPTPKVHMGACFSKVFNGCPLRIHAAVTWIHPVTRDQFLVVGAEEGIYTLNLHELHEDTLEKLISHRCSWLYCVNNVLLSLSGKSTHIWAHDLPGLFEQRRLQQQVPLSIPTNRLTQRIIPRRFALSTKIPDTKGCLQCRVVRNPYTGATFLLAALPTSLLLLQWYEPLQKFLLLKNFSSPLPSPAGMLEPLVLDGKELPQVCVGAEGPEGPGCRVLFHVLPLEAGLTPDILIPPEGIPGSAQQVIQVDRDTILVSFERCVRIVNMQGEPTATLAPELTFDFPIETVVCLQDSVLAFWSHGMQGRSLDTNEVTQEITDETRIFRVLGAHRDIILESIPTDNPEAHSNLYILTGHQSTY
# [7] = target: T1, Mitogen-activated protein kinase kinase kinase kinase 2 (Homo sapiens); details: at 10 µM
# [8] = target: G protein-coupled receptor kinase 5 (Homo sapiens) (UniProt P34947); details: at 10 µM
# [9] = target: G protein-coupled receptor kinase 6 (Homo sapiens) (UniProt P43250); details: at 10 µM
# [10] = target: T2, Rhodopsin kinase GRK7 (Homo sapiens) (UniProt Q8WTQ7); details: at 1 µM
# T2 sequence (whole entry): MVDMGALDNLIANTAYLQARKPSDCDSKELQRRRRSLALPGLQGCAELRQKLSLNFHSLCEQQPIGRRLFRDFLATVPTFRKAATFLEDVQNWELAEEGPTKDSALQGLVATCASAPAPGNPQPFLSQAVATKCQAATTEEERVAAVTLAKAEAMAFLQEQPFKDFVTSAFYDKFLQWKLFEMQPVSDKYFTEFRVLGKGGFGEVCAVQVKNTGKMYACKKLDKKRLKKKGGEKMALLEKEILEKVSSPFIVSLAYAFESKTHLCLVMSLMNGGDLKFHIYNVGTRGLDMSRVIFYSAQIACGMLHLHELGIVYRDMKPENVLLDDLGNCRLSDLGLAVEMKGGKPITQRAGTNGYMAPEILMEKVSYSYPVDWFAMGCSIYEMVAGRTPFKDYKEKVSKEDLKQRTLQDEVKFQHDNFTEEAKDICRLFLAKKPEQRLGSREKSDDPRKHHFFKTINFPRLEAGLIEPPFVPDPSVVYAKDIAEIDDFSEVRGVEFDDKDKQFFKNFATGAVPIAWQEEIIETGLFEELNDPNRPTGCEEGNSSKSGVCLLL
# [11] = target: T2, Rhodopsin kinase GRK7 (Homo sapiens); details: at 10 µM
# [12] = target: Glycogen synthase kinase-3 alpha (Homo sapiens) (UniProt P49840); details: at 1 µM
# [13] = target: Glycogen synthase kinase-3 alpha (Homo sapiens) (UniProt P49840); details: at 10 µM
# [14] = target: Glycogen synthase kinase-3 beta (Homo sapiens) (UniProt P49841); details: at 1 µM
# [15] = target: Glycogen synthase kinase-3 beta (Homo sapiens) (UniProt P49841); details: at 10 µM
# [16] = target: Homeodomain-interacting protein kinase 1 (Homo sapiens) (UniProt Q86Z02); details: at 1 µM
# [17] = target: Homeodomain-interacting protein kinase 1 (Homo sapiens) (UniProt Q86Z02); details: at 10 µM
# [18] = target: Homeodomain-interacting protein kinase 2 (Homo sapiens) (UniProt Q9H2X6); details: at 1 µM
# [19] = target: Homeodomain-interacting protein kinase 2 (Homo sapiens) (UniProt Q9H2X6); details: at 10 µM
# [20] = target: Homeodomain-interacting protein kinase 3 (Homo sapiens) (UniProt Q9H422); details: at 1 µM
# Sequence of Homeodomain-interacting protein kinase 3 (Homo sapiens) (Q9H422 whole entry, looked up): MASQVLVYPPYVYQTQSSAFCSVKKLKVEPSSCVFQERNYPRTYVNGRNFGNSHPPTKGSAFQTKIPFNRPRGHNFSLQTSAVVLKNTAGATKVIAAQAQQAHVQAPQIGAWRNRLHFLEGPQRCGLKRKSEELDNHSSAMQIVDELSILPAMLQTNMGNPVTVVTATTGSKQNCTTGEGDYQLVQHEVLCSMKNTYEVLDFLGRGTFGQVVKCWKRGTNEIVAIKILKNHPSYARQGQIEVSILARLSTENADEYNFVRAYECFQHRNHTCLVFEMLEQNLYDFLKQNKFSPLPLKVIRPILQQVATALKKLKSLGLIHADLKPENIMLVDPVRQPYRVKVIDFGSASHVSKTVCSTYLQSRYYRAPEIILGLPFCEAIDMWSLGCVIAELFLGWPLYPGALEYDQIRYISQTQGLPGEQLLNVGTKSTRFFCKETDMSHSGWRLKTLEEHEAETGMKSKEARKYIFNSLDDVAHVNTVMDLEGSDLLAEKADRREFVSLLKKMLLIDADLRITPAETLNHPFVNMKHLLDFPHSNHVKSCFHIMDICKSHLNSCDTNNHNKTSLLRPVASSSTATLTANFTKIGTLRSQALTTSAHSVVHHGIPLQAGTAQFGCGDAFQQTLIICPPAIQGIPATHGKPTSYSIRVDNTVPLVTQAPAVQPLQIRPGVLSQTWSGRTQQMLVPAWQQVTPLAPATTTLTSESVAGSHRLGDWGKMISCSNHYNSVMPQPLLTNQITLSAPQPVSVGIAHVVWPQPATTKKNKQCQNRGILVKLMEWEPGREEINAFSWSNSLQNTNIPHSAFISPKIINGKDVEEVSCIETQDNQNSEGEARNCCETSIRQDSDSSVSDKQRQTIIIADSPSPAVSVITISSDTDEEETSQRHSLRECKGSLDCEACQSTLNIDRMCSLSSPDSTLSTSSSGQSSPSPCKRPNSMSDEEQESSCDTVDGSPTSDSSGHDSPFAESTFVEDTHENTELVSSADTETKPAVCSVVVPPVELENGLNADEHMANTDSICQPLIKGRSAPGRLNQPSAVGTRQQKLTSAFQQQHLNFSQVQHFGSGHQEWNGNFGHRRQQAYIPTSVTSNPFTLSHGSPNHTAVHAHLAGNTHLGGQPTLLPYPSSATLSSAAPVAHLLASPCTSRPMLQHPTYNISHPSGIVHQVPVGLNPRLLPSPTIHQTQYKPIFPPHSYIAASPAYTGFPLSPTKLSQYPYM
# Sequence of Vascular endothelial growth factor receptor 3 (Homo sapiens) (P35916 whole entry): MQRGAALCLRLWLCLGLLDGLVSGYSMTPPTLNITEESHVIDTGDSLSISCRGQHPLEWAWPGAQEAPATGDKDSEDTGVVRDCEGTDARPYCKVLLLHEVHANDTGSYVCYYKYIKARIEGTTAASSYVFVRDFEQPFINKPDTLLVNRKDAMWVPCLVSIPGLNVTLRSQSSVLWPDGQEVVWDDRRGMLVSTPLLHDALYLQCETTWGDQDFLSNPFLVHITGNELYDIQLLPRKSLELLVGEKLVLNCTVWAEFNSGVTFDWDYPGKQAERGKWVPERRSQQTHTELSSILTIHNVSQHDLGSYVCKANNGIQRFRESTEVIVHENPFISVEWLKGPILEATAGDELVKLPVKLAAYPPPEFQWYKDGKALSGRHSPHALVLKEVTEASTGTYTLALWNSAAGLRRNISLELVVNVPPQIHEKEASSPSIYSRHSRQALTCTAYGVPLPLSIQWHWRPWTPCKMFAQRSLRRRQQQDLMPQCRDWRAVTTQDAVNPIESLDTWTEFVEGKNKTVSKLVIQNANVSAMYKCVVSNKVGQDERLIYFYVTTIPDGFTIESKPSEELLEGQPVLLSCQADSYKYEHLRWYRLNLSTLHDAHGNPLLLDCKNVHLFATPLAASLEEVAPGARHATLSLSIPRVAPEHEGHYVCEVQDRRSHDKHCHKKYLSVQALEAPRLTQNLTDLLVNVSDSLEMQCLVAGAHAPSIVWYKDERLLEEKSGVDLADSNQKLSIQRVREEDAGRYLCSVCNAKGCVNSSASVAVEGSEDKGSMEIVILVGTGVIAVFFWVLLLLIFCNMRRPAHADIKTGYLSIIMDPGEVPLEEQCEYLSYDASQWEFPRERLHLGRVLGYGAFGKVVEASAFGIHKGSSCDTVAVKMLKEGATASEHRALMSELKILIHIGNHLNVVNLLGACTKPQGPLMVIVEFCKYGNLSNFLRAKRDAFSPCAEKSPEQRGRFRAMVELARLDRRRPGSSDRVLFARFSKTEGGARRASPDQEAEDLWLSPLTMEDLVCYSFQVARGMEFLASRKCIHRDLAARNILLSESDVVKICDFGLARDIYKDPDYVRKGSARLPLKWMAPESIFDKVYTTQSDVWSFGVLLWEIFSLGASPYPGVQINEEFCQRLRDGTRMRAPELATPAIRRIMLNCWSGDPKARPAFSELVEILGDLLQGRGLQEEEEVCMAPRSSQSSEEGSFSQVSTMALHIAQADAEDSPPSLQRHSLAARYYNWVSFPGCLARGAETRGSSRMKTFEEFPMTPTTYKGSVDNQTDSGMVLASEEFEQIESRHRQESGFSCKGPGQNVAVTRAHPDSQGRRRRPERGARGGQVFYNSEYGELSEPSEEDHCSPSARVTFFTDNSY
# Sequence of Homeodomain-interacting protein kinase 2 (Homo sapiens) (Q9H2X6 whole entry, looked up): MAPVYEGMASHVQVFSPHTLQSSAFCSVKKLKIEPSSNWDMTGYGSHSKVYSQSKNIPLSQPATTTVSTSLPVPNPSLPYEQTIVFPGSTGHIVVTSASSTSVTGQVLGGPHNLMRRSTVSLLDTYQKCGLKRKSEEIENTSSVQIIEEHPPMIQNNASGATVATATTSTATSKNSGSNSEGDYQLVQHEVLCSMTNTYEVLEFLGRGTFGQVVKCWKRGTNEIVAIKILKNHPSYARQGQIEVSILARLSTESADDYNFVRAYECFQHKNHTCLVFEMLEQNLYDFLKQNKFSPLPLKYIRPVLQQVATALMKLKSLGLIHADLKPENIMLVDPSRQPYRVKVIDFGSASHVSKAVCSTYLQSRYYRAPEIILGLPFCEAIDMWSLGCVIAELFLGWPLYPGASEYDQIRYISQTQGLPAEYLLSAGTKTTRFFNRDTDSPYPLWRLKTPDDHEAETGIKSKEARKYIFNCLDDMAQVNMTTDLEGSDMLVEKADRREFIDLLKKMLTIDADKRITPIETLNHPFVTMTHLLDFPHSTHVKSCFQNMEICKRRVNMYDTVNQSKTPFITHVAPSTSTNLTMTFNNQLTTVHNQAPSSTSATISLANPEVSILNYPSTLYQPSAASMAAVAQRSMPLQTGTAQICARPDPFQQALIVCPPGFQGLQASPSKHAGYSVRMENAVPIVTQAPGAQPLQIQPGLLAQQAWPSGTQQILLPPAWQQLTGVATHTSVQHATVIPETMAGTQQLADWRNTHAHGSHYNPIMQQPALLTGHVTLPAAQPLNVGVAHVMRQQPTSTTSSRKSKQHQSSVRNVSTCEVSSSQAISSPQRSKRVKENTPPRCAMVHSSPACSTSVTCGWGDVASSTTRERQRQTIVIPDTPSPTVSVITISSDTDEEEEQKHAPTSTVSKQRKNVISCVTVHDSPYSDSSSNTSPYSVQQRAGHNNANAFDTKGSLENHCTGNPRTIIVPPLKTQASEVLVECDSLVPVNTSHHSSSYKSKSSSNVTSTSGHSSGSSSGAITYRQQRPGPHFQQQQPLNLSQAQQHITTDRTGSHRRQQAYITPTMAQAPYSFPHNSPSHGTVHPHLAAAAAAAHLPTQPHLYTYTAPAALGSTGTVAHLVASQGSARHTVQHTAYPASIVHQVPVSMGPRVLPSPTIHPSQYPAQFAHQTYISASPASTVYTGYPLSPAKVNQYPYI
# Sequence of Glycogen synthase kinase-3 beta (Homo sapiens) (P49841 whole entry, looked up): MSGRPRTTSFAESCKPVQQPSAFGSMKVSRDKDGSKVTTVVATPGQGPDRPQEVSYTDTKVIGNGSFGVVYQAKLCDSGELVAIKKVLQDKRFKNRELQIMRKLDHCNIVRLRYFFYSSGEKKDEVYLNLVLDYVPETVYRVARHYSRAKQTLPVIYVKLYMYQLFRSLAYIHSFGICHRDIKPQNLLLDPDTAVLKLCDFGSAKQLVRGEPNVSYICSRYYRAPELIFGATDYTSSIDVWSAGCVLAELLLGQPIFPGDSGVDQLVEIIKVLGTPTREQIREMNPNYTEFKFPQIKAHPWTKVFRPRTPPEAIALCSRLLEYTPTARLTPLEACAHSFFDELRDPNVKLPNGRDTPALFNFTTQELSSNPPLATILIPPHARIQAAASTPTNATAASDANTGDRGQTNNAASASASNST
# Sequence of Glycogen synthase kinase-3 alpha (Homo sapiens) (P49840 2-483 limits assumed): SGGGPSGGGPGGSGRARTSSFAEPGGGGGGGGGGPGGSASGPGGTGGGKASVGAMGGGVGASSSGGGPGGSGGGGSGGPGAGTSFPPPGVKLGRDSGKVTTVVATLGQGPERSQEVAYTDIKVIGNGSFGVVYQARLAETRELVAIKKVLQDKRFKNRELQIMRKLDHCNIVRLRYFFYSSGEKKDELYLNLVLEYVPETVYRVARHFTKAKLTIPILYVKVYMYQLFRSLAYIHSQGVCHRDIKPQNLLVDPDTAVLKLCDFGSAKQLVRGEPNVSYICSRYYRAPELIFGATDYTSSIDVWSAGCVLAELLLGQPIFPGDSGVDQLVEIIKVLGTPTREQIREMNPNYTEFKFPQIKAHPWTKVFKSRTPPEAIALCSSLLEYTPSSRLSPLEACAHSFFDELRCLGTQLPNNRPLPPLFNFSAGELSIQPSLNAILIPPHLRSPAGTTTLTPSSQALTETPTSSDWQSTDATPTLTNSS
smiles,measurement,setting,value
CO[C@H]1[C@@H](OC)C[C@H](C)[C@@H](OC)C2=CC(=O)C=C(NC(=O)/C(C)=C/C=C/[C@H](OC)[C@@H](OC(N)=O)/C(C)=C/[C@@H]1C)C2=O,residual activity,[1],89%
same,residual activity,[2],131%
same,residual activity,[3],112%
same,residual activity,[4],88%
same,residual activity,[5],96%
same,residual activity,[6],92%
same,residual activity,[7],81%
same,residual activity,[8],102%
same,residual activity,[9],89%
same,residual activity,[10],100%
same,residual activity,[11],92%
same,residual activity,[12],100%
same,residual activity,[13],109%
same,residual activity,[14],92%
same,residual activity,[15],104%
same,residual activity,[16],102%
same,residual activity,[17],104%
same,residual activity,[18],108%
same,residual activity,[19],92%
same,residual activity,[20],100%
O=C(Nc1cccc(Nc2nccc(Nc3cccc(C(F)(F)F)c3)n2)c1)C1CC1,residual activity,[1],6%
same,residual activity,[2],14%
same,residual activity,[3],2%
same,residual activity,[4],47%
same,residual activity,[5],7%
same,residual activity,[6],97%
same,residual activity,[7],32%
same,residual activity,[8],102%
same,residual activity,[9],94%
same,residual activity,[10],104%
same,residual activity,[11],88%
same,residual activity,[12],94%
same,residual activity,[13],67%
same,residual activity,[14],79%
same,residual activity,[15],104%
same,residual activity,[16],96%
same,residual activity,[17],102%
same,residual activity,[18],93%
same,residual activity,[19],89%
same,residual activity,[20],103%
O=C1NC(=O)c2cc(Nc3ccc(F)cc3)c(Nc3ccc(F)cc3)cc21,residual activity,[1],65%
same,residual activity,[2],75%
same,residual activity,[3],54%
same,residual activity,[4],68%
same,residual activity,[5],50%
same,residual activity,[6],81%
same,residual activity,[7],71%
same,residual activity,[8],90%
same,residual activity,[9],81%
same,residual activity,[10],93%
same,residual activity,[11],77%
same,residual activity,[12],84%
same,residual activity,[13],40%
same,residual activity,[14],69%
same,residual activity,[15],27%
same,residual activity,[16],93%
same,residual activity,[17],99%
same,residual activity,[18],94%
same,residual activity,[19],84%
same,residual activity,[20],97%
O=C1NC(=O)c2c1c1c3ccccc3[nH]c1c1[nH]c3cc(Br)ccc3c21,residual activity,[1],3%
same,residual activity,[2],78%
same,residual activity,[3],68%
same,residual activity,[4],85%
same,residual activity,[5],62%
same,residual activity,[6],88%
same,residual activity,[7],74%
same,residual activity,[8],89%
same,residual activity,[9],89%
same,residual activity,[10],96%
same,residual activity,[11],79%
same,residual activity,[12],92%
same,residual activity,[13],30%
same,residual activity,[14],103%
same,residual activity,[15],57%
same,residual activity,[16],102%
same,residual activity,[17],96%
same,residual activity,[18],101%
same,residual activity,[19],85%
same,residual activity,[20],92%
Cc1nc2cc3nc(-c4cccs4)cnc3cc2n1C,residual activity,[1],2%
same,residual activity,[2],52%
same,residual activity,[3],8%
same,residual activity,[4],103%
same,residual activity,[5],69%
same,residual activity,[6],110%
same,residual activity,[7],85%
same,residual activity,[8],77%
same,residual activity,[9],92%
same,residual activity,[10],113%
same,residual activity,[11],78%
same,residual activity,[12],136%
same,residual activity,[13],109%
same,residual activity,[14],101%
same,residual activity,[15],81%
same,residual activity,[16],107%
same,residual activity,[17],106%
same,residual activity,[18],104%
same,residual activity,[19],73%
same,residual activity,[20],92%
O=C1NC(=O)/C(=C/c2ccc3c(c2)OC(F)(F)O3)S1,residual activity,[1],83%
same,residual activity,[2],56%
same,residual activity,[3],72%
same,residual activity,[4],93%
same,residual activity,[5],79%
same,residual activity,[6],106%
same,residual activity,[7],87%
same,residual activity,[8],101%
same,residual activity,[9],87%
same,residual activity,[10],107%
same,residual activity,[11],93%
same,residual activity,[12],100%
same,residual activity,[13],92%
same,residual activity,[14],93%
same,residual activity,[15],90%
same,residual activity,[16],99%
same,residual activity,[17],98%
same,residual activity,[18],104%
same,residual activity,[19],76%
same,residual activity,[20],89%
O=C1NC(=O)/C(=C\c2ccc3nccnc3c2)S1,residual activity,[1],70%
same,residual activity,[2],126%
same,residual activity,[3],112%
same,residual activity,[4],83%
same,residual activity,[5],79%
same,residual activity,[6],75%
same,residual activity,[7],26%
same,residual activity,[8],82%
same,residual activity,[9],79%
same,residual activity,[10],87%
same,residual activity,[11],55%
same,residual activity,[12],90%
same,residual activity,[13],51%
same,residual activity,[14],85%
same,residual activity,[15],54%
same,residual activity,[16],83%
same,residual activity,[17],28%
same,residual activity,[18],49%
same,residual activity,[19],7%
same,residual activity,[20],53%
